In the library only some 6.5% were active in any assay of this set; here they are far more common.
Spn PMK inh = blocks S. pneumoniae phosphomevalonate kinase | purified PMK, PK/LDH-coupled NADH absorbance 340 nm | inhibition, % at 10 µM | 0.49% of 65,000 active;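 active means top-ranked compounds by inhibition in the single 10 µM screen, taking a fixed number of the strongest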;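 further: 0% = full reaction with DMSO carrier and 100% = background rate without enzyme reaction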
A340 absorber = compound absorbs light at 340 nm; compound absorbance at 340 nm, fold over control; fold change at 10 µM; 65,000 tested, under 10 active;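 active means at 10 µM dose, initial 340 nm absorbance at least 2 fold that of control wells; inactive means change under 2 fold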;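 further: initial absorbance extrapolated from kinetic A340 decline of NADH oxidation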
MK inhibit = blocks S. pneumoniae mevalonate kinase. purified MK, PK/LDH-coupled NADH absorbance 340 nm. inhibition, % at 10 µM. 0.48% of 65,000 active;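 active means ranked among the strongest by inhibition in the single 10 µM screen, a fixed top-ranked set picked for dose follow-up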
DPM-DC inhibit = S. pneumoniae DPM-DC inhibition. purified DPM-DC, PK/LDH coupled NADH fluorescence. calls only at 10 µM. 0.49% of 65,000 active. AID 556;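 active means the 320 compounds with the highest percent inhibition in the single-dose primary screen, excluding strongly autofluorescent ones, cut at about 32% in these data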;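 further: kinetic rate of NADH fluorescence loss reporting ADP formed by the decarboxylase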
Autofluor 339 = intrinsic fluorescence of library compounds, ex339/em460 – biochemical, MLSMR library, data from DPM-DC assay, artefact control, profiling panel. compound autofluorescence, ex339/em460 nm, NADH buffer; hits give high values; 1 = no-compound wells, NADH background. fluorescence fold increase at 10 µM. 5.5% of 65,000 active;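 active means at 10 µM, mean starting fluorescence two-fold or more over control wells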;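 further: signal is the first read of a kinetic run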
NADH enzymes = inhibition of NAD/NADH coupling enzymes, library profiling. AID 774. coupled PK/LDH NADH assays, four targets. IC50, µM (doses to about 10 µM), for the others: top-dose inhibition. 0.02% of 65,000 active;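 active means single-dose screening hits from any of four coupled enzyme assays that gave an IC50 when retested across doses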;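 further: the DPM-DC format reads NADH fluorescence rather than 340 nm absorbance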
Active calls of the source: *; i = inactive; / = no result given; + = active, no number; [ ] = another dose, or the depositor's remark.

SMILES | Spn PMK inh | A340 absorber | MK inhibit | DPM-DC inhibit | Autofluor 339 | NADH enzymes
Cc1ccc(C2Nc3ccccc3-c3nc4ccccc4n32)o1 (stereo not drawn) | 0.0 | 1.05 | 10.0 | / | 2.45* | 1.0%
CC(=O)Nc1ccc2nc(-c3cccs3)[nH]c2c1 | 8.0 | 1.11 | 2.0 | / | 2.29* | 5.0%
Cc1nc2c(c(=O)n1CC1CCCO1)c1nc3ccccc3nc1n2CC(C)C (stereo not drawn) | 0.0 | 0.98 | 13.0 | i | 1.45 | 5.0%
CC(C)OC(=O)CC(=O)CSc1nc2c(cc1C#N)CCC2 | 18.0 | 1.04 | 8.0 | / | 3.69* | 13.0%
CCOc1cccc(C(=O)Nc2ccccc2N2CCN(C(=O)C(C)C)CC2)c1 | 5.0 | 1.03 | 0.0 | i | 1.12 | 2.0%
COc1ccc(-c2nc(C(N)=O)c3[nH]c(=O)n(-c4cccc(Cl)c4)c3n2)cc1OC | 11.0 | 1.01 | 1.0 | i | 1.08 | 1.0%
CCOC(=O)c1sc(C)c2c1NC(C)(c1cccs1)NC2=O (stereo not drawn) | 12.0 | 1.01 | 8.0 | / | 2.97* | 4.0%
CN(C(=O)c1cccc(C#N)c1)c1nnc(C2CCOC2)s1 (stereo not drawn) | 21.0 | 1.04 | 0.0 | i | 1.02 | 7.0%
COC(=O)C(NC(=O)c1ccccc1)=C1C=C(C)OC(C)=C1 | 29.0* | 1.34 | 0.0 | i | 1.05 | 10.0%
O=C(NC1CC1)C1C2C3C4CC5C3C5C4C12 (stereo not drawn) | 16.0 | 1.03 | 12.0 | i | 1.11 | 9.0%
O=C(Cc1cccs1)Nc1nnc(-c2ccncc2)s1 | 4.0 | 1.11 | 5.0 | / | 2.21* | 5.0%
O=C(c1cc2nc(-c3ccccc3)cc(C(F)(F)F)n2n1)N1CCCC1 | 0.0 | 1.05 | 6.0 | i | 1.25 | 2.0%
N#Cc1c(-c2ccco2)c2c([nH]c1=S)CCCC2 | 16.0 | 1.01 | 14.0 | i | 1.12 | 14.0%
O=C1CC(c2cccs2)Cc2nc(NCC3CCCO3)ncc21 (stereo not drawn) | 7.0 | 1.03 | 11.0 | i | 1.08 | 6.0%
COc1ccccc1NC(=O)N(Cc1cc2cc(OC)c(OC)cc2[nH]c1=O)CC1CCCO1 (stereo not drawn) | 8.0 | 1.14 | 0.0 | i | 2.71* | 11.0%
CCOc1ccc2[nH]c(=O)c(CN(CC3COCCO3)C(=O)c3ccco3)cc2c1 (stereo not drawn) | 17.0 | 1.03 | 5.0 | / | 4.03* | 11.0%
CC(C)(C)P(=O)(CO)c1ccccc1 (stereo not drawn) | 0.0 | 1.07 | 11.0 | i | 1.13 | 4.0%
CCCCn1c(NC(=O)CC)c(C#N)c2nc3ccccc3nc21 | 19.0 | 1.01 | 9.0 | / | 2.96* | 7.0%
O=C1CN(C(=O)c2ccco2)C(c2ccccc2)c2cc(Cl)ccc2N1 (stereo not drawn) | 10.0 | 1 | 4.0 | i | 1.12 | 5.0%
CCN(CC)c1nc(N2CCOCC2)c(C#N)c2c1CN(C)CC2 | 2.0 | 1.1 | 17.0 | i | 1.12 | 6.0%
CCOC(=O)c1[nH]c2ccccc2c1N=CN(CC)CC | 4.0 | 1.04 | 0.0 | i | 1.18 | 1.0%
Cc1cc(C)cc(NC(=O)C2CCN(S(=O)(=O)c3c(C)n[nH]c3C)CC2)c1 | 11.0 | 1.04 | 0.0 | i | 1.12 | 4.0%
CN(C(=O)c1ccncc1)c1nnc(-c2cccnc2)s1 | 12.0 | 0.99 | 0.0 | i | 1.12 | 4.0%
COc1ccccc1NC(=O)NCCCN1CCN(c2cccc(Cl)c2)CC1 | 3.0 | 1.01 | 6.0 | i | 1.06 | 2.0%
CCN1C(=O)C(O)(C2COC(C)(C)CC2=O)c2cc(Br)ccc21 (stereo not drawn) | 0.0 | 1.02 | 6.0 | i | 1.09 | 2.0%
SMILES | Spn PMK inh | A340 absorber | MK inhibit | DPM-DC inhibit | Autofluor 339 | NADH enzymes
O=C(O)C1C2C=CC3(CN(Cc4ccncc4)C(=O)C13)O2 (stereo not drawn) | 2.0 | 1.02 | 11.0 | i | 0.98 | 4.0%
O=C(NCc1ccccn1)C(C(=O)c1ccc(F)cc1)n1ccccc1=O (stereo not drawn) | 13.0 | 0.99 | 5.0 | i | 1.02 | 3.0%
CCn1c(CCC(=O)Nc2nc3c(s2)CCCC3)nc2cc(S(=O)(=O)N(C)C)ccc21 | 11.0 | 0.99 | 0.0 | i | 1.04 | 2.0%
COc1cc(-c2cc3nc(C)c(C)c(=O)n3[nH]2)cc(OC)c1OC | 4.0 | 1.01 | 0.0 | i | 2* | 4.0%
COCCN(C(=O)C1CC1)c1nnc(-c2cccc(C)c2)s1 | 3.0 | 0.99 | 6.0 | i | 1.08 | 3.0%
CCOC(=O)C1CCN(C(=O)CN(c2ccc(OC)c(OC)c2)S(=O)(=O)c2ccccc2)CC1 | 2.0 | 1.04 | 71.0* | i | 1.12 | 27.0%
CCN(CC)CCCNc1cc2n(c(=O)n1)CCc1cc(OC)c(OC)cc1-2 | 15.0 | 1.13 | 10.0 | / | 3.97* | 13.0%
COCCN1C(=O)c2oc3cc(C)c(C)cc3c(=O)c2C1c1cccc(O)c1 (stereo not drawn) | 11.0 | 1.03 | 2.0 | i | 1.05 | 4.0%
Cc1nc(N2CCc3ccccc32)[nH]c(=O)c1CCC(C)C | 8.0 | 1 | 6.0 | i | 1.15 | 3.0%
CC1(C)Cc2c(c(N3CCOCC3)nc3sc(C(=O)N4CCCCC4)c(N)c23)CO1 | 3.0 | 1.07 | 4.0 | / | 2.13* | 4.0%
O=c1[nH]cnc2nn(-c3ccccc3)nc12 | 0.0 | 1.06 | 0.0 | i | 1.95 | 3.0%
COc1ccc(/C=N/n2cnnc2SCc2ccccc2)cc1 | 3.0 | 1.06 | 5.0 | i | 1.09 | 3.0%
Cc1cc(NC(=O)CN2CCN(c3ccccc3O)CC2)no1 | 12.0 | 1.04 | 9.0 | i | 1.05 | 10.0%
CCOC(=O)c1cc2nc(Nc3ccc(OC)cc3)sc2s1 | 5.0 | 1.13 | 0.0 | + | 1.97 | 15.0%
Cc1ccc(-c2nc3ncccn3c2NC(=O)C2CC2)cc1 | 4.0 | 1.1 | 2.0 | / | 5.05* | 3.0%
Nc1nnc(CCS(=O)(=O)c2cc(Cl)ccc2Cl)s1 | 0.0 | 1.04 | 53.0* | i | 1.11 | 18.0%
CCCCC(=O)Nc1cccc2c1C(=O)N(c1ccccc1)C2=O | 0.0 | 1.04 | 9.0 | i | 1.07 | 3.0%
O=C1C(=O)N(CCN2CCOCC2)C(c2ccncc2)/C1=C(/O)c1ccc2c(c1)OCO2 (stereo not drawn) | 0.0 | 1.15 | 79.0* | i | 1.09 | 26.0%
Cc1oc2cc(OCC(=O)O)ccc2c(=O)c1Oc1ccccc1 | 0.0 | 1.05 | 5.0 | i | 1.28 | 2.0%
COc1ccc(C(=O)N2CCN=C2SCc2cccnc2)cc1OC | 0.0 | 1.01 | 8.0 | i | 1.1 | 3.0%
CCC(c1nnnn1C(C)C)N1CCN(C2CCCC2)CC1 (stereo not drawn) | 10.0 | 0.86 | 17.0 | i | 1.03 | 9.0%
Cc1cc(C)n(-c2ncnc3sc4c(c23)CCCC4)n1 | 16.0 | 1.02 | 0.0 | i | 2.32* | 5.0%
COc1ccc2c(c1)c1ncn(Cc3ccco3)c(=O)c1n2C | 9.0 | 1.04 | 7.0 | / | 3.73* | 8.0%

Assay outcomes: PubChem, SRMLSC
